High-throughput results: PubChem, National Center for Advancing Translational Sciences (NCATS)
HT1080 IDH1KD tx: toxicity to HT-1080 IDH1 knockdown cells (counter line); HT-1080 IDH1 knockdown viability, ATP luminescence, 48 h; Potency, µM (titrated, usually from 46.1 µM), inactives show at the highest dose activity, negative = toxicity, hits mostly cytotoxic; actives 2% (n = 360,000);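 further: potency means the concentration at half of the fitted maximal effect; 0% = DMSO wells and -100% = cell-free medium wells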
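Cytotoxicity counter-line: IDH1KD HT-1080, 48 h, CellTiter-Glo. Curves classed by r2, magnitude and activity.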
DT40 TDP1 no CPT: qHTS for Inhibitors of human tyrosyl-DNA phosphodiesterase 1 (TDP1): qHTS in cells in absence of CPT; Potency, µM (series often up to 46.2 µM), for inactives: at the highest dose activity change, negative = growth inhibition, usual class: inhibitors; actives 15% (n = 420,000); DT40 Tdp1-/- hTDP1 cells, no CPT, ATP luminescence, 48 h; further: potency means the concentration at half of the fitted maximal effect; nearly all actives have a fitted effect of over 55% in size
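Readout: luminescence from CellTiter-Glo after 30 min in the dark at RT. Cells: DT40 Tdp1-/- with stable hTDP1, 400/well. Exposure: compounds alone, ≥48 hr, 37 °C.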
IL1B secr inh: inflammasome signaling inhibition, IL-1 beta readout; THP-1 LPS/ATP IL-1B secretion, AlphaLISA, 16 h; stronger effect = lower value; activity change, % at 57.5 µM; actives 4.7% (n = 360,000); in the data active means activity change below about -50%; inconclusive means mostly about -30% to -49%
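THP-1 cells pretreated 1 hr with compounds (up to 57.5 uM final), then stimulated with LPS (250 ng/mL final) plus ATP (1.25 mM final); secreted IL-1B measured by AlphaLISA after 16 hr, decreased signal indicating inhibition.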
DT40 TDP1 CPT: DT40-hTDP1 cell growth loss with CPT. chicken DT40 Tdp1-/-;hTDP1 cells + 20 nM CPT, ATP luminescence, 48 h. Potency, µM (highest dose often 46.2 µM), without a hit: top-dose activity change, negative = growth inhibition, most hits filed as inhibitors. actives 12% (n = 420,000); further: potency means the concentration at half of the fitted maximal effect; nearly all actives have a fitted effect of over 55% in size
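Cell growth measured by CellTiter-Glo luminescence after a minimum 48 h, 37 C compound exposure with 20 nM CPT in Tdp1-knockout DT40 cells stably expressing hTDP1, seeded 400/well; qHTS titration format.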
ELG1 DNA repair: ELG1-dependent DNA repair inhibition. AID 504467. HEK293T ELG1-luciferase reporter, luminescence, 16 h; DNA damage induced by 5-fluorouridine. actives 2.3% (n = 330,000). Potency, µM (titrated, usually from 46.1 µM), for the others: at the highest dose activity change, negative = inhibition, hits mostly inhibitors; further: potency means the concentration at half of the fitted maximal effect; nearly all actives have a fitted effect of over 55% in size
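In this reporter screen, reduction of luminescence relative to DMSO vehicle indicated activity. Compounds and 5-fluorouridine were added together to 2,000 cells per well, incubated for 16 hr at 37 °C, then developed with ONE-Glo.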
HT1080-NT tox: kills 2HG-producing HT-1080-NT fibrosarcoma cells | actives 1.6% (n = 360,000) | Potency, µM (titrated, usually from 46.1 µM), inactives show at the highest dose activity, negative = less viability, usual class: cytotoxic | HT-1080-NT fibrosarcoma viability, CellTiter-Glo ATP luminescence, 48 h;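 further: NT is the 2HG producing partner of a matched IDH1 knockdown line; potency means the concentration at half of the fitted maximal effect; 0% = DMSO-treated cells and -100% = media-only wells without cells; nearly all actives have a fitted effect of over 55% in size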
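HT-1080-NT; 750 cells/well; 5% FBS RPMI; 48 h compound, 37 degrees C; CellTiter-Glo luminescence; curve fitting and curve-class assignment.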
Active calls of the source: *; ? = inconclusive; / = not tested or not shown; [ ] = remark or other dose. In the library only some 19% were active in any assay of this set; here they are far more common. Unless noted, the call rests on the fitted dose curve; in most records, active means well fitted curve in the direction sought with a large enough effect; inconclusive means small, poorly fitted or top-dose-only effect, or another doubt; inactive means no such curve, though single readings can be large; an effect the other way counts as inactive or inconclusive. Unless noted, on the % scale 0 is the no-effect control and ±100 the full control effect.

SMILES | HT1080 IDH1KD tx | DT40 TDP1 no CPT | IL1B secr inh | DT40 TDP1 CPT | ELG1 DNA repair | HT1080-NT tox
CCOc1ccc(CCNC(=O)COC(=O)c2cccs2)cc1OCC | -2% | -11% | 5 | -28% | -3% | -2%
CSc1ncc(Cl)c(C(=O)Nc2c(C(=O)c3ccc(C)c(F)c3)oc3ccccc23)n1 | / | 7% | / | 5% | / | /
Cc1ccc(S(=O)(=O)/C=C\C#N)cc1 | / | 0.67µM* | / | 0.6µM* | / | /
O=C(c1ccc(CS(=O)c2ccccc2Cl)o1)N1CCN(c2ccccn2)CC1 (stereo not drawn) | 7.3µM* | 2.1µM* | -1 | 3.7µM* | ? | ?
N#Cc1c(-c2ccccc2)cc(-c2ccccc2)nc1SCC(O)CS(=O)(=O)Cc1ccc(Cl)cc1 (stereo not drawn) | / | 3.3µM* | / | 8.2µM* | / | /
CCC1CCCCN1CCCNC(=O)CCC(=O)N1CC(C)Oc2ccccc21 (stereo not drawn) | -7% | -29% | -19 | -10% | 0% | -4%
CCC(C)c1ccc(NC(=S)Nc2ccc(OC)cc2)cc1 (stereo not drawn) | -14% | 16µM* | -18 | 23µM* | 9% | -9%
O=C(Cn1ncc(N2CCCC2)c(Cl)c1=O)c1ccc(Cl)cc1 | 2% | 18% | -11 | 4% | ? | 15%
O=c1[nH]c(-c2ccccc2O)nc2ccccc12 | / | -13%[9.04 µM] | / | 5%[9.04 µM] | / | /
CC1CCCN(CCCOc2ccccc2-c2ccccc2)C1 (stereo not drawn) | ? | 23µM* | -82* | ? | -6% | ?
CCOc1ccc(CCNC(=O)c2cc3c(s2)-c2c(C)cccc2OC3)cc1 | / | -28% | / | -21% | / | /
CCOC(=O)c1c(NC(=O)c2ccccc2C)sc2c1CCCC2 | / | ? | / | -21% | / | /
CCCn1c(N)c(C(=O)COC(=O)c2c(C)noc2C)c(=O)n(C)c1=O | -4% | -30% | -2 | -11% | 23µM* | 1%
COc1ccc(C(=O)Oc2ccc3ccc(=O)oc3c2)cc1 | -12% | -12% | -3 | -3% | -1% | -1%
O=C(NCc1ccco1)C1CC(c2ccc(C(F)(F)F)cc2)=NO1 (stereo not drawn) | ? | 12µM* | 10 | 13µM* | / | ?
C=CC[C@@H](CC(=O)N[C@H](CO)Cc1ccccc1)C(=O)N[C@H](COC(=O)[C@@H](CC=C)Cc1ccc(F)cc1)Cc1ccccc1 | -1% | 15µM* | -2 | 23µM* | -13% | 5%
Cc1cccc(N2CCN(C(c3ccc(F)cc3)c3nnc(-c4ccccc4)o3)CC2)c1C (stereo not drawn) | / | 16µM* | / | ? | / | /
Cc1onc(-c2ccccc2Cl)c1C(=O)N1CCN(c2nc3ccccc3s2)CC1 | ? | ? | -18 | ? | 13µM* | -9%
O=S1(=O)C=C(SCc2ccc(Cl)c(Cl)c2)Nc2ccccc21 | ? | ? | -11 | 23µM* | -12% | ?
COc1ccc(/C=N/N2C(=O)CN(C(=O)c3ccccc3)C2c2ccc(OC)cc2)cc1 (stereo not drawn) | -14% | ? | 0 | -25% | ? | -5%
CCN(CC)CCN(C(=O)c1ccc2c(c1)CCCC2)c1nc2ccc(F)cc2s1 | -21% | ? | ? | ? | ? | -22%
COc1ccccc1NC(=O)c1nc(SCc2ccccc2F)ncc1Cl | / | -7% | / | ? | / | /
O=C(Nc1ccc2nc(SCC(=O)N3CCOCC3)sc2c1)c1cccc(F)c1 | / | 21µM* | / | 23µM* | / | /
Cc1ccc(C(=O)C(C)OC(=O)C2CCN(c3ccc(C(F)(F)F)cn3)CC2)cc1 (stereo not drawn) | 1% | ? | 13 | ? | 2% | 0%
COc1ccc2c(c1)CCCN2C(N)=Nc1ccc(Cl)cc1 | ? | 23µM* | -63* | ? | 3% | -23%
SMILES | HT1080 IDH1KD tx | DT40 TDP1 no CPT | IL1B secr inh | DT40 TDP1 CPT | ELG1 DNA repair | HT1080-NT tox
Cc1cc(/C=C2\Cc3ccccc3C2=O)c(C)n1-c1ccccc1 | 0% | 13µM* | -62* | ? | ? | -3%
O=C(CN1CCN(Cc2ccc(Cl)cc2)CC1)N/N=C/C=C/c1ccccc1[N+](=O)[O-] | -3% | 18µM* | -5 | ? | -27% | 0%
COc1ccc(C)cc1Nc1n[n+](-c2ccccc2)c(-c2ccc(N(C)C)cc2)s1 | -3% | 21µM* | -67* | 10µM* | -25% | -22%
CCOC(=O)N1CCN(C(=O)C[C@@H]2C[C@@]3(C(=O)OC)CCCCC=C3N(CCc3ccc(OC)c(OC)c3)C2=O)CC1 | 16% | ? | -9 | ? | / | 7%
COC(=O)c1ccc(N2CCN(C)CC2)c(NC(=O)COc2ccccc2Cl)c1 | -4% | 23µM* | -11 | 21µM* | ? | 0%
COc1ccc(/C=C2\Sc3ccc(C(=O)NC4CC4)cc3N(C)C2=O)cc1OC | 0% | ? | -8 | ? | 12µM* | -27%
O=C(CS(=O)(=O)Cc1ccccc1)c1ccccc1 | 4% | -21% | 5 | -28% | / | 5%
COc1cccc(NC(=O)CCC2CCN(C(=O)c3c(C)noc3C)CC2)c1 | 5% | ? | 0 | ? | -1% | 2%
CC(C)(C)C(=O)c1c(N)[nH]c(C(=O)c2ccccc2)c1-c1ccc(Cl)cc1Cl | 1% | ? | -5 | ? | / | 10%
N=C1SCC(=O)N1c1ccc(Cl)cc1 | 5% | 3% | 0 | 8% | 4% | 5%
CCN1Cc2cc(OC)ccc2-c2ccccc2S1(=O)=O | -2% | -20% | -6 | -10% | 8% | -1%
Cc1ccc(O)c(C(=O)c2cc(C#N)c(=O)n(CC3CCCO3)c2)c1 (stereo not drawn) | -1% | 21µM* | -19 | 15µM* | ? | -9%
CCOC(=O)C1=C(C)N=C2SC(C(=O)OC)=CC(=O)N2C1c1cc(OC)c(OC)c(OC)c1 (stereo not drawn) | 2% | -5% | 11 | 11% | 6% | 1%
Cc1cc(=O)[nH]c(SCC2COC3(CCCCC3)O2)n1 (stereo not drawn) | -3% | -5% | -7 | -13% | 10% | 0%
